Source: PubChem BioAssay AID1159580 (chemical genetic matrix, 2015)
The campaign covered roughly 5,500 compounds. About 2,000 (36%) were called active. Inconclusive results (about 18%) are left out. Rule as the data show it: active = normalized growth mostly below about 0.91 (no sharp cut-off); inconclusive = no clear call, values can overlap the other calls; inactive = mostly above about 0.92. This is one part of the list.

Assay: chemical genetic growth profiling, strain panel (AID 1159580);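 also: tested at 20 µM; growth read once vehicle control cultures reached saturation at 30 °C; 1 = growth at the plate median or of vehicle wells; lower values mean less growth of the strain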
Details: S. cerevisiae deletion strains, growth OD
[1] = locus YAL013W, strain DEP1, active compounds read low
[2] = locus YAL040C, strain CLN3, active compounds read low
[3] = locus YCL061C, strain MRC1 (second series), active compounds read low
[4] = locus YDR150W, strain NUM1, active compounds read low
[5] = locus YDR363W, strain ESC2, active compounds read low
[6] = locus YER002W, strain NOP16, active compounds read low
[7] = locus YGR078C, strain PAC10, active compounds read low
[8] = locus YMR307W, strain GAS1, active compounds read low
[9] = locus YNL175C, strain NOP13, active compounds read low
[10] = locus YNL197C, strain WHI3, active compounds read low
[11] = locus YNL224C, strain SQS1, active compounds read low
[12] = locus YNL322C, strain KRE1, active compounds read low
[13] = locus YOR083W, strain WHI5 (second series), active compounds read low
[14] = locus YPL055C, strain LGE1, active compounds read low
[15] = locus YPL241C, strain CIN2, active compounds read low
[16] = locus YJR075W, strain HOC1, active compounds read low
[17] = locus YMR263W, strain SAP30, active compounds read low

Measured: normalized growth

OC[C@H]1O[C@@H](n2cnc3c(N[C@H]4CC5CCC4C5)ncnc32)[C@H](O)[C@@H]1O (stereo partly drawn)
inactive: [1] 1 | [2] 1.02 | [3] 1.01 | [4] 1.01 | [5] 1 | [6] 1.02 | [7] 1.03 | locus YGR229C, strain SMI1, active compounds read low 0.938 | [8] 0.999 | locus YNL128W, strain TEP1, active compounds read low 0.992 | [9] 1.01 | [10] 0.994 | [11] 0.974 | [12] 1.01 | [13] 1.04 | [14] 1.03 | [15] 1.01

CCCn1c(=O)c2[nH]c(C3CCCC3)nc2n(CCCOC(=O)c2ccc(S(=O)(=O)F)cc2)c1=O
inactive: [1] 0.992 | [2] 0.987 | [3] 1.01 | [5] 0.998 | [6] 1 | [7] 1.02 | [16] 0.994 | [17] 0.999 | [9] 1.01 | [10] 1 | [11] 1.01 | [13] 0.995 | [14] 1.01

CCOC(=O)C1C(c2cccnc2)C(C(=O)OCC)C(O)(C(F)(F)F)NC1(O)C(F)(F)F (stereo not drawn)
inactive: [1] 1 | locus YBR229C, strain ROT2, active compounds read low 1 | locus YCL061C, strain MRC1, active compounds read low 1.02 | locus YDL101C, strain DUN1, active compounds read low 1 | [4] 0.985 | locus YEL061C, strain CIN8, active compounds read low 0.985 | [7] 1.01 | locus YHR030C, strain SLT2, active compounds read low 1.01 | locus YHR087W, strain rtc3, active compounds read low 1.01 | locus YJR043C, strain POL32, active compounds read low 0.996 | [16] 1.03 | locus YKL190W, strain CNB1, active compounds read low 1.01 | locus YLR039C, strain RIC1, active compounds read low 1.05 | locus YLR058C, strain SHM2 (second series), active compounds read low 1.01 | locus YLR085C, strain ARP6, active compounds read low 1.01 | locus YLR262C, strain YPT6, active compounds read low 1.02 | locus YML094W, strain GIM5, active compounds read low 0.965 | locus YMR219W, strain ESC1, active compounds read low 1.01 | [17] 1.04 | [8] 0.995 | locus YNL153C, strain GIM3, active compounds read low 1.01 | locus YNL298W, strain CLA4 (second series), active compounds read low 1 | [12] 0.994 | locus YNR030W, strain Alg12, active compounds read low 1 | locus YOL006C, strain TOP1, active compounds read low 0.963 | [14] 1 | [15] 1.02 | locus YPR135W, strain CTF4, active compounds read low 0.982
